Screening results (PubChem)
CBX7 inh = CBX7 inhibition, primary AlphaScreen | normalised signal (fraction of DMSO) (concentration not given with the values) | AID 1224903 | O95931 | actives 1.1% (n = 66,000) | AlphaScreen His6-CBX7 / biotin-H3K27me3 peptide binding; hits give low values; in the data active = normalised signal below about 0.5
Target sequence (O95931 whole entry, looked up): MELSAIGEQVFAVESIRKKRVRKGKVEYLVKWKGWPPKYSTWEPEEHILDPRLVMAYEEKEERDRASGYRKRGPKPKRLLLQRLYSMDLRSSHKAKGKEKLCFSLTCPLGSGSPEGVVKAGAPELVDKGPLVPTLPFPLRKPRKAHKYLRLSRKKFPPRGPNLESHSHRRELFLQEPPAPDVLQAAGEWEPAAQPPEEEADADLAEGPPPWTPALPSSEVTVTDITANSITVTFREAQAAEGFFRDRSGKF
Of the large screens only hits and unclear results are named; the others gave an inactive call. Many of the other results were omitted from the sample, so hits are more common in it than they were.

Cc1cccc2nc(-c3ccncc3)c(Nc3ccc4c(c3)OCO4)n12	none
COc1ccc(CCNC(=O)Cc2c(C(=O)O)n(C)c3ccccc23)cc1OC	none
Cc1nc(SCC(=O)c2ccc3c(c2)OCCO3)c2cc(-c3ccccc3)sc2n1	none
CCOc1ccc(Nc2cc(C(=O)NCCCN3CCCC3=O)c3ccccc3n2)cc1	none
Cc1ccccc1CN1C(=O)c2ccccc2Sc2ccc(C(=O)NCCc3ccc(Cl)cc3)cc21	none
Cc1cc(NC(=O)CN2CCN(c3ccc(Cl)cc3)CC2)no1	none
CCCC(=O)NC(c1ccccc1)c1cc(Cl)c2cccnc2c1O (configuration not stated)	none
COc1cccc(-n2ccnc2SCC(=O)Nc2ccc(OC)cc2OC)c1	none
CCOc1ccc(-c2cc(C(=O)NCCCN(CC)CC)c3ccccc3n2)cc1	none
Cc1cccc(NC(=O)CSc2nccn2-c2ccccc2)c1C	none
CCC(=O)N1CCc2cc(S(=O)(=O)NC(CC(C)C)C(=O)NCc3ccccc3OC)ccc21 (configuration not stated)	none
Oc1cccc(Nc2nc(-c3ccc(Cl)cc3)nc3ccccc23)c1	none
CN(C)CCNC(=O)CN1C(=O)COc2ccc(S(=O)(=O)N3CCCCCC3)cc21	none
COc1ccccc1NC(=O)c1c(NCc2sccc2C)sc2c1CCCCC2	none
CCOC(=O)c1cnc2ccc(Br)cc2c1Nc1ccc2c(c1)OCCO2	none
COc1cc2c(C(=O)NCCCOC(C)C)cn(C)c(=O)c2cc1OC	none
Cc1ccc(S(=O)(=O)N=C(Nc2nc(C)cc(C)n2)N2CCc3ccccc32)cc1	none
COc1ccc(OC)c(CNc2sc3c(c2C(=O)Nc2cc(OC)ccc2OC)CCCC3)c1	none
COc1ccc(-n2ncc3c(NCCCO)ncnc32)cc1	none
CC(C)c1ccc(CNc2ccc3oc(-c4ccccc4)nc3c2)cc1	none
CCC1=Nc2cc(C(=O)NCCCN3CCOCC3)ccc2Sc2ccc(Cl)cc21	none
CCn1cc(C(=O)NCCC(C)C)c(=O)c2ccc(C)nc21	none
CC(=O)Nc1ccc(Nc2nc(-c3ccccc3)cs2)cc1	none
COc1ccccc1C(CCNCc1ccc(OC(C)C)cc1)c1ccc2c(c1)OCO2 (configuration not stated)	CBX7 inh 0.17
COc1ccc(C(NC(=O)CCc2ccccc2)c2ccc3cccnc3c2O)cc1 (configuration not stated)	CBX7 inh 0.082
Cc1ccc(OCCn2c(C3CC(=O)N(c4cccc(C)c4C)C3)nc3ccccc32)cc1 (configuration not stated)	none
CCn1cc(C(=O)N2CCCCC2)c(=O)c2ccc(C)nc21	none
COC(=O)c1c[nH]n2c(NC3CCCCCC3)c(-c3ccc(F)cc3)nc12	CBX7 inh 0.45
CC(C)Cc1ccc(-c2csc(Nc3ccc(F)cc3)n2)cc1	none
COc1ccc(-c2nn(C)c(=O)c3ccccc23)cc1CNC(=O)c1ccc(Cl)cc1	none
Cc1ccc(CNc2ccc3c(c2)ncn3C(C)(C)C)cc1	CBX7 inh 0.41
CNC(=O)c1ccc2c(c1)N=C(C)c1c(C)ccc(C)c1S2	none
Oc1c(C(Nc2ccccn2)c2ccccc2)ccc2cccnc12 (configuration not stated)	CBX7 inh 0.01
O=C(CCCN1C(=O)c2cccnc2C1=O)NC(c1ccccc1)c1ccccc1	none
CC(C)CC(=O)NC(c1cccs1)c1ccc2cccnc2c1O (configuration not stated)	CBX7 inh 0.102
O=C(CSc1nccn1-c1ccc(Cl)cc1)Nc1ccc(OC(F)(F)F)cc1	none
COc1ccc(CN2CC(C(=O)NCc3ccccn3)CC2=O)cc1 (configuration not stated)	CBX7 inh 0.37
c1ccc(-c2nnc3sc(-c4ccccn4)nn23)cc1	none
COc1ccc2c(c1)c(CC(=O)Nc1ccccn1)c(C)n2C(=O)c1ccc(Cl)cc1	CBX7 inh 0.41
Cc1ccc(C)c(NC(=O)CSc2nccn2-c2cccc(Cl)c2)c1	none
COc1ccc(C2CC(=O)N(CC(=O)NCc3ccccc3Cl)c3ccccc3S2)cc1OC (configuration not stated)	none
COc1cc(Cl)c(C)cc1NC(=O)c1ccc2c(c1)NC(=O)c1ccccc1S2	none
COCc1cc(=O)[nH]c(Nc2nc3ccccc3o2)n1	CBX7 inh 0.117
CCN1CCN(CCCNC(=O)c2cc(=O)[nH]c3ccc(S(=O)(=O)N4CCCCC4)cc23)CC1	none
CCN(Cc1ccccc1)S(=O)(=O)c1ccc(C(=O)Nc2nnc(-c3cccs3)o2)cc1	none
CCOC(=O)N1CCC(NC(=O)C2CCN(c3nnc(-n4cccc4)s3)CC2)CC1	none
O=S(=O)(NCC(NCc1ccccc1)c1ccccc1)c1ccc(Cl)cc1 (configuration not stated)	none
CCOc1ccc(CNc2ccc3c(c2)ncn3C)cc1	none
CCOCCCNC(=O)C1CCN(c2nc3ccc(CC)cc3s2)CC1	none
Cc1cc(=O)n2ccc(CN3CCCCC3)c(O)c2n1	CBX7 inh 0.0042
CCN1C(=O)c2ccccc2S(=O)c2ccc(C(=O)N3CCN(C)CC3)cc21 (configuration not stated)	none
Cc1cccc(NC(=O)C2CCN(S(=O)(=O)c3cnc[nH]3)CC2)n1	none
Cc1n[nH]c(C)c1CCCCCOc1ccccc1F	none
COc1ccc(C(=O)Nc2nc(N3C(=O)c4ccccc4C3=O)n(-c3ccccc3)n2)cc1	CBX7 inh 0.2
CC(C)c1ccc(NC(=O)C2CCN(S(=O)(=O)c3ccccc3)CC2)cc1	none
O=C(NCc1ccc2c(c1)OCO2)[C@H](Cc1ccccc1)N1Cc2ccccc2C1=O	CBX7 inh 0.439
O=C1CN(C(=O)C2CCCCC2)C(c2ccccc2)c2cc(Br)ccc2N1 (configuration not stated)	none
O=C1CCc2cc(S(=O)(=O)N3CCC(C(=O)Nc4ccc(Cl)cc4)CC3)ccc2N1	none
COc1ccc(NC(=O)c2c(NCc3cccs3)sc3c2CCC3)cc1	none
Cc1ccn2c(Nc3ccc4c(c3)OCO4)c(-c3cc(Br)ccc3F)nc2c1	none
O=C1CC(c2ccc(Cl)cc2Cl)c2cc3c(cc2N1)OCCO3 (configuration not stated)	none
COc1ccccc1-n1cnc2cc(NCc3ccc(Cl)cc3)ccc21	none
COc1ccc(Oc2nnc(-c3ccccc3)c3ccccc23)cc1	none
CCCC(=O)NC(c1cccs1)c1cc(Cl)c2cccnc2c1O (configuration not stated)	CBX7 inh 0.27
O=C(NC1CCCCCC1)C1CCN(c2nnc(-n3cccc3)s2)CC1	none
CCn1c2c(c3cc(C4CCCCC4)ccc31)CCCC2O (configuration not stated)	CBX7 inh 0.47
COc1cc(NC(=O)Cc2ccc(OC)c(OC)c2)c2ncccc2c1	none
CCCNC(=O)C1(S(=O)(=O)c2ccc(Cl)cc2)CC1	none
Clc1ccc2nc(-c3ccccn3)c(Nc3ccccc3)n2c1	none
CCOC(=O)C1CCN(C(=O)c2cc3c(C)nn(-c4ccccc4)c3s2)CC1	none
O=C(O)CC(NCc1cccnc1)c1cccs1 (configuration not stated)	none
COc1ccc2nc(C)c(C(=O)Nc3ccccc3C)cc2c1	none
CCOc1ccc(Nc2cc(C(=O)NCCc3ccc(OC)c(OC)c3)c3ccccc3n2)cc1	none
CCCOc1ccc(Cn2c(CO)nc3ccccc32)cc1	none
CCCCOc1ccc(-c2nc3ncccn3c2NC2CCCCC2)cc1	none
Cc1c(-c2ccc(OCC(=O)O)cc2)nc2ccc(Br)cc2c1C(=O)O	none
Cc1cc(N2CCCCC2)nc2ccc(NC(=O)CCC(=O)N3CCCC(C)C3)cc12 (configuration not stated)	CBX7 inh 0.477
O=C(Nc1cccc(Cl)c1)Nc1ccc(N2CCOCC2)c(C(F)(F)F)c1	none
Cc1cc(C)c(NC(=O)CC2Oc3ccccc3NC2=O)c(C)c1 (configuration not stated)	none
CC1=Nc2cc(C(=O)NCc3ccc4c(c3)OCO4)ccc2Sc2c(C)ccc(C)c21	none
CC(C)(C)n1cnc2cc(NCc3ccncc3)ccc21	none
